Test results taken from publication PMC4336329 (PLoS ONE, 2015).
Screen size: about 310,000 compounds; about 14,000 (4.5%) showed an effect of 50% or more. The effect is printed as a negative number. The full list was thinned out, with strong results kept by preference.

Molecular target: human ether-à-go-go-related gene (hERG) potassium channel (human, UniProt Q12809)
Assay: primary screen, population patch clamp on CHO cells stably expressing hERG; higher = less effect of the substance
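Further: peak tail current of the secondary pulse compared with the same well before compound.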

human ether-à-go-go-related gene (hERG) potassium channel, sequence (Q12809 whole entry, looked up): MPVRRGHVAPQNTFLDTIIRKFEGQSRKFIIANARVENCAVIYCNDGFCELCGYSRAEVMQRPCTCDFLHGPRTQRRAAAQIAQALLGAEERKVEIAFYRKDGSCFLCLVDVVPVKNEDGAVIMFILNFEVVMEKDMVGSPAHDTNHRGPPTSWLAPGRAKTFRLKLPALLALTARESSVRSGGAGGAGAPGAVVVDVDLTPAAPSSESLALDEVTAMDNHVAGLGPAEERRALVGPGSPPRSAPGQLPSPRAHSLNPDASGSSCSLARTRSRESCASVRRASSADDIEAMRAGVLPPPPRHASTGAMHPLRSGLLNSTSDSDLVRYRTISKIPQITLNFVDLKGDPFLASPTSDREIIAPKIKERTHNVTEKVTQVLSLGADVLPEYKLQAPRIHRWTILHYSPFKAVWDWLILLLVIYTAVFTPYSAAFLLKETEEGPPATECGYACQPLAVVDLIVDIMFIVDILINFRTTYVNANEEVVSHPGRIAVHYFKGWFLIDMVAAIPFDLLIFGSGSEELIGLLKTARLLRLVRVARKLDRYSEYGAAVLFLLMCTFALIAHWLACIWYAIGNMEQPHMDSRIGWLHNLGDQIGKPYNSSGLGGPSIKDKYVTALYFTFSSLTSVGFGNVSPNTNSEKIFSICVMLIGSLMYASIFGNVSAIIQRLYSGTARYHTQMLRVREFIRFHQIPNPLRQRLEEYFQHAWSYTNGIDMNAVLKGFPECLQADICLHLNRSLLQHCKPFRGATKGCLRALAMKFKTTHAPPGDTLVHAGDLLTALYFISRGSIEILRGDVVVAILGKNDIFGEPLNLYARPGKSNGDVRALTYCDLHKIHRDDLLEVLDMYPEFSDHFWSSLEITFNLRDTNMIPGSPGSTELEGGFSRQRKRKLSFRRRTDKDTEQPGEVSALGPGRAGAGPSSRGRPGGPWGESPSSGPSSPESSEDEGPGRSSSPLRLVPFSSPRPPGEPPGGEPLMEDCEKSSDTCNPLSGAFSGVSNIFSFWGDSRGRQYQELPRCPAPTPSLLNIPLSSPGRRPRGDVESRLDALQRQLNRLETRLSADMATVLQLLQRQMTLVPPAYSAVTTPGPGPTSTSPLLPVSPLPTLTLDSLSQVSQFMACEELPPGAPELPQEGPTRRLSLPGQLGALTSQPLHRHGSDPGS

Row | SMILES | hERG current change (%, negative = inhibition) at 10uM [%]
1 | CCN(CC)CCn1c2c(c(SCC(=O)Nc3ccc4c(c3)OCO4)nc1=O)CCC2 | -39.2
2 | c1ccc(-c2nc(NCCCN3CCOCC3)c3ccccc3n2)cc1 | -34.6
3 | CC(C)=CCN1CCN(Cc2nc(C(C)C)cs2)CC1CCO (stereo not shown) | -12.9
4 | O=C(NCc1ccc2c(c1)OCO2)C1CCN(S(=O)(=O)c2ccc(Br)s2)CC1 | -24
5 | CN(C)CCCOc1ccc(C(C)(C)c2ccccc2)cc1.O=C(O)C(=O)O | -16.5
6 | Cc1ccc(NC(=O)C(C)SCc2nc3sc(C)c(C)c3c(=O)[nH]2)nc1 (stereo not shown) | -10.7
7 | CCOc1ccc(C2C=C(c3ccccc3)Nc3ncnn32)cc1 (stereo not shown) | -47.2
8 | COc1ccccc1C(CNC(=O)c1cccc(S(=O)(=O)Nc2ccc(C)cc2)c1)N(C)C (stereo not shown) | -8.39
9 | CCC(=O)NC(=S)N1CCN(c2ccc([N+](=O)[O-])cc2Cl)CC1 | -26.4
10 | CN(CC(=O)Nc1ccccc1Br)C(=O)c1ccc(-c2ccc(Cl)cc2)o1 | 5.51
11 | Cc1ccccc1NC(=O)NCC1CCN(Cc2cccc(Cl)c2)CC1 | -60
12 | CC(=O)N1c2c(cc(Br)cc2S(=O)(=O)NCC2COc3ccccc3O2)CC1C (stereo not shown) | -44.5
13 | CC(=O)c1cc(C(=O)Nc2ccc3ccccc3c2)c(C)o1 | 13.8
14 | CC1CN(C(=O)c2ccc(CNS(=O)(=O)c3cccc(C(F)(F)F)c3)cc2)CC(C)O1 (stereo not shown) | 9.72
15 | CCOC(=O)C1CCCN(Cc2ccc(OC)c(OCc3ccccc3)c2)C1 (stereo not shown) | -46.1
16 | COc1ccc(C)cc1-n1nnnc1SCC1CCCCO1 (stereo not shown) | -14.8
17 | CC(C)n1c(SCC(=O)N2CCN(C(=O)c3ccco3)CC2)nc2c1c(=O)n(C)c(=O)n2C | -50.9
18 | Cc1ccc(S(=O)(=O)N(C)c2ccc(OCC(=O)N3CCCC(C(F)(F)F)C3)cc2)cc1 (stereo not shown) | -39.9
19 | CC(=O)N1CCN(c2ccccc2NC(=O)c2ccc3ccccc3c2)CC1 | -61.9
20 | CCOc1c2ccc(C(=O)NCc3ccco3)cc2nn1CCOC | -0.63
21 | Cc1ccc(Nc2ccc(C(N)=O)cc2[N+](=O)[O-])cc1C | 8.9
22 | c1ccc(CNc2nc(-c3ccccc3)nc3ccccc23)cc1 | 4.15
23 | CCN(CC(=O)NCc1cccs1)C(=O)/C=C/c1cccc(Br)c1 | -66.8
24 | CCNC(=O)N(CCOC)CC1CCCN(C2Cc3ccccc3C2)C1 (stereo not shown) | -22.9
25 | CCn1cc(C(=O)OCC(=O)N2C(C)CCCC2C)c(=O)c2ccc(C)nc21 (stereo not shown) | 11
26 | Br.CCOC(=O)CN1C2=NCCN2c2ccccc21 | 18.1
27 | CCCCC(OC(=O)c1ccco1)C(=O)NCc1ccc(C)cc1 (stereo not shown) | -0.428
28 | COc1ccc(C2Nc3ccccc3C(=O)N2Cc2ccccc2)cc1COc1ccccn1 (stereo not shown) | -49.4

Row | SMILES | hERG current change (%, negative = inhibition) at 10uM [%]
29 | COc1ccc(CN(C)CC(O)COc2ccc(C(=O)c3ccccc3)cc2)c(OC)c1OC (stereo not shown) | -63.7
30 | CCOC(=O)c1ccc(S(=O)(=O)NC2CCCCCCC2)n1C | -12.4
31 | CC(=O)c1cccc(CN2CCCC(C(=O)c3ccc4c(c3)OCO4)C2)c1 (stereo not shown) | -64.9
32 | C=CCOc1ccccc1CN1CCSCC1 | -11.2
33 | O=C1c2ccccc2C(=O)N1CCCCSc1nnnn1-c1ccccc1 | -51.7
34 | COc1ccc(C(=O)O)cc1S(=O)(=O)Nc1ccc(C)cc1 | 23.1
35 | CCCn1c(=N)n(CCOc2ccc(OC)cc2)c2ccccc21 | -59.5
36 | CCOC(=O)c1c(C)oc2cc(Br)c(O)c(Br)c12 | 8.34
37 | O=C(c1ccc(-n2cncn2)c([N+](=O)[O-])c1)N1CCN(S(=O)(=O)c2ccc(Cl)cc2)CC1 | -61.4
38 | COc1ccccc1C1(CCN=Cc2ccc(N(C)C)cc2)CCOC(C)(C)C1 (stereo not shown) | -2.03
39 | CN(Cc1ccccc1)C(=O)c1cccc(C(=O)N(C)Cc2ccccc2)c1 | -3.07
40 | NC(=O)c1cc[n+](CC2=C(C(=O)[O-])N3C(=O)[C@@H](NC(=O)C(c4ccccc4)S(=O)(=O)[O-])[C@H]3SC2)cc1.[Na+] (stereo partly shown) | 20.3
41 | Cc1nnc(NC(=O)c2ccc(S(=O)(=O)N3CC(C)OC(C)C3)cc2)o1 (stereo not shown) | 12.6
42 | CC(C)CCn1c(=O)c2ccccc2n2c(CCl)nnc12 | -32.8
43 | O=C(NC1CCCCCC1)c1c(O)c2ccccc2[nH]c1=O | 8.34
44 | Cc1cccc(CN2CCC(C(=O)Nc3cccc(-c4cccc(F)c4)c3)CC2)n1 | -74
45 | COc1ccc(/C(O)=C2/C(=O)C(=O)N(CCN(C)C)C2c2cccnc2)cc1C (stereo not shown) | 1.58
46 | CC(=O)c1ccc(-c2ccc(C(=O)NC3CC(C)(C)NC(C)(C)C3)o2)cc1 | -122
47 | O=C(NCCCn1ccnc1)c1cc(-c2ccccc2)on1 | -16.3
48 | O=C(NCCN1CCOCC1)c1ccc([N+](=O)[O-])cc1[N+](=O)[O-] | -0.151
49 | COC(=O)CC1SCCNC1=O (stereo not shown) | 9.08
50 | CCOC(=O)/C(C#N)=C/N1CCOCC1 | -1.97
51 | O=C(CCCc1ccccc1)NCCS(=O)(=O)N1CCN(c2ccc(F)cc2)CC1 | -39.3
52 | O=C(NCc1cccs1)C1CCN(S(=O)(=O)c2cccc3nsnc23)CC1 | -13.1
53 | CN1CCN(c2nc(NCCOC34CC5CC(CC(C5)C3)C4)nc(OCC(F)(F)F)n2)CC1 | -60.8
54 | COc1ccc(C(=O)Nc2ccc(C(=O)N3CCCC3)cc2)cc1[N+](=O)[O-] | -33.2
55 | CNC(=O)C1CCN(S(=O)(=O)c2c(C)noc2/C=C/c2cccc(C)c2)CC1 | 10.2
